Rows were chosen to be rich in hits. Some 19% of all compounds tested hit in one or more screens of this group.
HT1080 IDH1KD tx: HT-1080 IDH1 knockdown cell toxicity (counter line); HT-1080 IDH1 knockdown viability, ATP luminescence, 48 h; Potency, µM (titrated, usually from 46.1 µM), without a hit: top-dose activity, negative = toxicity, actives largely listed as cytotoxic; hit rate 2% among 360,000; AID 686971;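 also: potency is read from the fitted curve at half-maximal effect; 0% = DMSO wells and -100% = cell-free medium wells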
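Viability of IDH1-knockdown HT-1080 fibrosarcoma cells was assessed by CellTiter-Glo after 48 h at 37 °C with titrated compound; concentration-effect curves were classified by fit quality and response size.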
IL1B secr inh: inhibitors of inflammasome signaling (IL-1 beta secretion) | THP-1 LPS/ATP IL-1B secretion, AlphaLISA, 16 h; active compounds read low | activity change, % at 57.5 µM | hit rate 4.7% among 360,000 | AID 743279; in the data active = activity change below about -50%; inconclusive = mostly about -30% to -49%
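Secreted IL-1B measured by AlphaLISA bead assay after 16 h compound exposure of THP-1 cells; compounds (final up to 57.5 uM) added 1 h before LPS (250 ng/mL) and ATP (1.25 mM) stimulation; lower signal means less secretion.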
HT1080NT lethal: kills 2HG-producing HT-1080-NT fibrosarcoma cells; hit rate 1.6% among 360,000; Potency, µM (titrated, usually from 46.1 µM), for the others: top-dose activity, negative = less viability, most hits filed as cytotoxic; HT-1080-NT fibrosarcoma viability, CellTiter-Glo ATP luminescence, 48 h; AID 686970;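 also: NT is the 2HG producing partner of a matched IDH1 knockdown line; potency is read from the fitted curve at half-maximal effect; 0% = DMSO-treated cells and -100% = media-only wells without cells; nearly all actives have a fitted effect of over 55% in size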
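Compounds were tested in concentration-response format on HT-1080-NT cells for 48 hours at 37 degrees C. Cell viability came from CellTiter-Glo luminescence; curves were classified by r2, response magnitude and activity.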
TDP1 cell noCPT: qHTS for Inhibitors of human tyrosyl-DNA phosphodiesterase 1 (TDP1): qHTS in cells in absence of CPT | DT40 Tdp1-/- hTDP1 cells, no CPT, ATP luminescence, 48 h | Potency, µM (doses to about 46.2 µM), for inactives: at the highest dose activity change, negative = growth inhibition, hits mostly inhibitors | hit rate 15% among 420,000 | AID 686978, 2013; also: potency is read from the fitted curve at half-maximal effect; nearly all actives have a fitted effect of over 55% in size
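Stably hTDP1-transfected Tdp1-null chicken DT40 cells were treated with library compounds minus camptothecin and grown for at least 48 hr at 37 °C, after which cellular ATP was quantified by luminescence.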
TDP1 cell CPT: growth inhibition of DT40 Tdp1-/-;hTDP1 cells with camptothecin (screen for TDP1 inhibitors); chicken DT40 Tdp1-/-;hTDP1 cells + 20 nM CPT, ATP luminescence, 48 h; Potency, µM (series often up to 46.2 µM), inactives show at the top dose activity change, negative = growth inhibition, usual class: inhibitors; hit rate 12% among 420,000; AID 686979; also: potency is read from the fitted curve at half-maximal effect; nearly all actives have a fitted effect of over 55% in size
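Cell growth measured by CellTiter-Glo luminescence after a minimum 48 h, 37 C compound exposure with 20 nM CPT in Tdp1-knockout DT40 cells stably expressing hTDP1, seeded 400/well; qHTS titration format.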
Numbers without * were called inactive. Unless noted, calls follow the shape of the dose curve; as a rule, active = well fitted curve in the direction sought with a large enough effect; inconclusive = small, poorly fitted or top-dose-only effect, or another doubt; inactive = no such curve, though single readings can be large; an effect the other way counts as inactive or inconclusive. Unless noted, % is scaled to controls: 0 for no effect and ±100 for the full control effect.

How did Cc1ccc(NC(=O)CCCn2nc(C)c3c(C)n(-c4ccccc4)nc3c2=O)c(Cl)c1 do in these assays?
HT1080 IDH1KD tx: 1.3%; IL1B secr inh: 15.7; HT1080NT lethal: -0.8%; TDP1 cell noCPT: -0.6%; TDP1 cell CPT: -17.4%

Results for CC(=O)N[C@@H](CCC(N)=O)C(=O)O ?
TDP1 cell noCPT: -19.7%; TDP1 cell CPT: 3.7%

Results for O=C(O)c1cc(=O)[nH]c(=O)[nH]1 ?
TDP1 cell noCPT: -2.0%; TDP1 cell CPT: 2.5%

Results for CCOC(=O)c1c(C)n(C)c2cc(CN(C)C)c(O)c(S(=O)(=O)c3ccccc3)c12 ?
HT1080 IDH1KD tx: 4.9%; IL1B secr inh: -12.8; HT1080NT lethal: -10.9%; TDP1 cell noCPT: -22.0%; TDP1 cell CPT: 5.8%

How did COC(=O)C1(Cc2ccc(O)cc2)OC(=O)C(O)=C1c1ccc(O)cc1 (stereo unspecified) do in these assays?
HT1080 IDH1KD tx: 8.8%; IL1B secr inh: 6.7; HT1080NT lethal: 0.7%; TDP1 cell noCPT: -0.5%; TDP1 cell CPT: 14.7%

Results for CC(=O)N1CCC(N(C(=O)Nc2c(F)cccc2F)C(C)C)CC1 ?
HT1080 IDH1KD tx: -8.5%; IL1B secr inh: -5.9; HT1080NT lethal: 0.1%; TDP1 cell noCPT: -15.0%; TDP1 cell CPT: -2.0%

Results for Cc1ccc(C(=O)N/N=C\c2cccnc2)s1 ?
HT1080 IDH1KD tx: 9.6%; IL1B secr inh: -9.4; HT1080NT lethal: 10.0%; TDP1 cell noCPT: 7.0%; TDP1 cell CPT: 7.1%

How did O=c1[nH]c(-c2ccccc2)nnc1-c1ccccc1 do in these assays?
HT1080 IDH1KD tx: 3.2%; IL1B secr inh: 4.2; HT1080NT lethal: 11.7%; TDP1 cell noCPT: -8.9%; TDP1 cell CPT: -4.0%

How did CCOC(=O)C1CCCN(C(=O)c2cc(-c3ccncc3)nc3ccccc23)C1 (stereo unspecified) do in these assays?
HT1080 IDH1KD tx: 8.4%; IL1B secr inh: 12.4; HT1080NT lethal: 3.1%; TDP1 cell noCPT: -18.7%; TDP1 cell CPT: inconclusive

How did CCC[C@@H](CN1CCC[C@H]1CN1C(N)=NC[C@H]1C(C)C)N1C[C@@H]([C@H](C)CC)N(CCCC2CCCC2)C1=N do in these assays?
HT1080 IDH1KD tx: 1.8%; IL1B secr inh: -17.9; HT1080NT lethal: -0.1%; TDP1 cell noCPT: inconclusive; TDP1 cell CPT: inconclusive

How did COC(=O)c1ccc(N2C(=O)C3CC=CC(C)C3C2=O)cc1 (stereo unspecified) do in these assays?
HT1080 IDH1KD tx: -0.5%; IL1B secr inh: 19.2; HT1080NT lethal: -0.7%; TDP1 cell noCPT: 1.0%; TDP1 cell CPT: 2.4%

What do the screens show for `COc1ccc(CC(=O)NCC2CCCN(Cc3ccc(OC(F)(F)F)cc3)C2)cc1` (stereo unspecified)?
HT1080 IDH1KD tx: -5.4%; IL1B secr inh: -21.9; HT1080NT lethal: inconclusive; TDP1 cell noCPT: 18.4µM*; TDP1 cell CPT: -0.4%

How did O=C(O)COCC(=O)N1CCCN(c2ccc(C(F)(F)F)cn2)CC1 do in these assays?
HT1080 IDH1KD tx: 16.8%; IL1B secr inh: 19.7; HT1080NT lethal: 13.8%; TDP1 cell noCPT: -3.1%; TDP1 cell CPT: -4.9%

What do the screens show for `Cc1nc2ccc(NC(=S)NC3CCCCC3)cc2nc1C`?
HT1080 IDH1KD tx: -2.4%; IL1B secr inh: -13.7; HT1080NT lethal: 2.3%; TDP1 cell noCPT: -5.2%; TDP1 cell CPT: -18.5%

Results for CC[C@H]1c2[nH]c3ccccc3c2C[C@@H]2C(=O)N(c3ccc(F)cc3)C(=O)N21 ?
HT1080 IDH1KD tx: -10.2%; IL1B secr inh: 10.2; HT1080NT lethal: -1.1%; TDP1 cell noCPT: inconclusive; TDP1 cell CPT: 16.4µM*

How did CCOc1ccc(OCC)c(S(=O)(=O)NC2CC(C)(C)NC(C)(C)C2)c1 do in these assays?
HT1080 IDH1KD tx: -6.0%; IL1B secr inh: -59.4*; HT1080NT lethal: -2.2%; TDP1 cell noCPT: -18.6%; TDP1 cell CPT: -12.4%

What do the screens show for `CCN(C(=O)CCN1C(=O)/C(=C/c2ccccc2)SC1=S)C1CCS(=O)(=O)C1` (stereo unspecified)?
HT1080 IDH1KD tx: inconclusive; IL1B secr inh: -82.8*; HT1080NT lethal: inconclusive; TDP1 cell noCPT: inconclusive; TDP1 cell CPT: 18.4µM*

What do the screens show for `C=CCN(c1ccc(Cl)cc1)S(=O)(=O)c1cccc(C(=O)O)c1`?
HT1080 IDH1KD tx: -6.7%; IL1B secr inh: 1.6; HT1080NT lethal: -4.8%; TDP1 cell noCPT: 7.6%; TDP1 cell CPT: 10.3%

How did COc1cc(C(=O)NCCN2C(=O)S/C(=C\c3ccc(F)cc3)C2=O)ccc1OCC(=O)N1CCOCC1 do in these assays?
HT1080 IDH1KD tx: 13.9%; IL1B secr inh: -0.8; HT1080NT lethal: inconclusive; TDP1 cell noCPT: 14.6µM*; TDP1 cell CPT: 16.4µM*

Results for O=C(CNS(=O)(=O)/C=C/c1ccccc1)OCC(=O)N1CCC(Cc2ccccc2)CC1 ?
HT1080 IDH1KD tx: 0.1%; IL1B secr inh: -84.5*; HT1080NT lethal: -3.3%; TDP1 cell noCPT: -28.6%; TDP1 cell CPT: -10.9%

How did C=CCn1c(SCC(=O)/C(C#N)=C(\C)N)nc2sc(CC)cc2c1=O do in these assays?
HT1080 IDH1KD tx: -17.2%; IL1B secr inh: inconclusive; HT1080NT lethal: -1.8%; TDP1 cell noCPT: 20.6µM*; TDP1 cell CPT: 20.6µM*

How did COc1ccccc1NC(=O)COc1ccccc1C(=O)c1cnn(-c2ccccc2)c1 do in these assays?
HT1080 IDH1KD tx: -11.3%; IL1B secr inh: -0.1; HT1080NT lethal: -1.7%; TDP1 cell noCPT: 23.1µM*; TDP1 cell CPT: 20.6µM*

How did Nn1c(SCC(=O)NC2CCCCCC2)nnc1-c1ccco1 do in these assays?
HT1080 IDH1KD tx: -0.4%; IL1B secr inh: -4.0; HT1080NT lethal: 1.4%; TDP1 cell noCPT: -2.1%; TDP1 cell CPT: -20.1%

How did CC(=O)Nc1ccc(-c2ccnc3c2CC(C)(C(=O)Nc2cccc(C(C)=O)c2)O3)cc1 (stereo unspecified) do in these assays?
HT1080 IDH1KD tx: -3.5%; IL1B secr inh: inconclusive; HT1080NT lethal: 3.9%; TDP1 cell noCPT: 16.4µM*; TDP1 cell CPT: inconclusive

How did CCCCC(=O)OCC(=O)c1cc(C)n(-c2c(C)n(C)n(-c3ccccc3)c2=O)c1C do in these assays?
HT1080 IDH1KD tx: 3.7%; IL1B secr inh: 0.0; HT1080NT lethal: 6.4%; TDP1 cell noCPT: -25.0%; TDP1 cell CPT: 6.4%

What do the screens show for `CS(=O)(=O)c1ccc(/C=C2\C=Cc3ccccc32)cc1`?
TDP1 cell noCPT: 20µM*; TDP1 cell CPT: inconclusive
